Source: PubChem BioAssay
PLK1 kinase inh: human PLK1 kinase inhibitors, primary screen, biochemical, TR-FRET; Serine/threonine-protein kinase PLK1 (Homo sapiens), P53350; recombinant PLK1 kinase, TR-FRET peptide phosphorylation; inhibition, % at 10 µM; actives 0.53% (n = 97,000);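 active = inhibition of 50% or more in the single-concentration screen; inactive = inhibition below 50%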;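 note: 0% = DMSO max control and 100% = H-89 dihydrochloride min control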
CYP2C9 inhib: blockers of cytochrome P450 2C9 activity – biochemical, luminescence, ADME assay, primary screen. inhibition, % at 5 µM. CYP2C9 Supersomes, luciferin-H conversion. actives 20% (n = 96,000). AID 777, 2007;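 active = blocking of liver enzyme CYP2C9 beyond about 50% at 5 µM, limit read from the data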
PLK1 PBD inh: Plk1 polo box domain binding inhibitors, primary screen, biochemical, fluorescence polarization; Plk1 PBD phosphopeptide binding; Serine/threonine-protein kinase PLK1 (Homo sapiens), P53350; inhibition, %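 (tested at about 20 µM)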; AID 693, 2007; actives 0.13% (n = 97,000); in the data active = inhibition above about 34%, passing the limit was not always enough
CYP2C19 activ: human CYP2C19 activators, primary screen, biochemical, luminescence; recombinant CYP2C19, luciferin-H EGE luminescence; hits give high values; 0 = fully inhibited enzyme, 1 = untreated enzyme; 96,000 tested, under 10 active; activation factor at 5 µM; Cytochrome P450 2C19 (Homo sapiens), P33261;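 active = activation factor of at least 2 at 5 µM in the primary screen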;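 note: 0 = wells with 2.5 mM tranylcypromine and 1 = vehicle-only wells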
CYP2C19 inhib: blockers of cytochrome P450 2C19 activity – biochemical, luminescence, ADME assay, primary screen; CYP2C19 Supersomes, luciferin-H EGE luminescence, 30 min; inhibition, % at 5 µM; P33261; actives 21% (n = 96,000);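 active = CYP2C19 inhibition above a set limit at 5 µM in the primary screen, cut at about 50% in these data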;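 note: plate controls were negative control wells for no effect and 2.5 mM tranylcypromine positive control for full effect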
CYP2C9 activ: human CYP2C9 activators, primary screen, biochemical, luminescence | Cytochrome P450 2C9 (Homo sapiens), P11712 | recombinant CYP2C9, luciferin-H conversion; hits give high values; factor 1 = untreated enzyme, 0 = blocked | activation factor at 5 µM | actives 1.4% (n = 96,000) | AID 1024, 2008;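 active = activation factor of 2 or more for CYP2C9 at a 5 µM dose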;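 note: 0 = sulfaphenazole-blocked wells and 1 = vehicle-only wells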
Active calls of the source: *; . = no result given. Most compounds without a hit are left out; they make up all but 28% or so of the library.

SMILES	PLK1 kinase inh	CYP2C9 inhib	PLK1 PBD inh	CYP2C19 activ	CYP2C19 inhib	CYP2C9 activ
COc1cc(C)c(Br)cc1S(=O)(=O)N1CCOCC1	-5	.	11	.	.	.
Cc1nc(NC(=O)CC(C)C)sc1-c1csc(Nc2ccc(Cl)cc2)n1	-17	38	11	0.5	51*	0.6
Cc1ccc(-c2nnc(SCC(=O)N3CCCC3)o2)cc1C	-8	-71	-23	0.5	53*	1.7
CCOC(=O)c1nnc2c(Br)c(-c3ccccc3)nn2c1C	-9	.	-8	.	.	.
Cc1onc(-c2c(Cl)cccc2Cl)c1C(=O)N1CCc2ccccc21	-8	85*	18	0.1	88*	0.2
Cc1cc(C(F)F)nn1CC(=O)NCc1ccccc1F	-15	.	8	.	.	.
CCN(CC)C(NC(=O)c1ccccc1)C(=O)c1ccccc1 (stereo not given)	-14	62*	-18	0.4	60*	0.4
CCCOc1ccc(-c2nnc(-c3ccncc3)o2)cc1	.	89*	.	0	99*	0.1
COc1cccc(Cn2cccc(NC(=O)Nc3ccc(C#N)cc3)c2=O)c1	-1	2	-2	0.9	6	1
Nc1nc2sc3c(c2c(=O)s1)CCCC3	-2	80*	-8	0.6	44	0.2
COc1ccccc1C(=O)Nc1ccc(S(=O)(=O)N2CCc3ccccc32)cc1	-8	89*	-3	0.3	73*	0.1
CC(c1ccccc1)N1CCn2c(nc3cc(NC(=O)NC4CCCCC4)ccc32)C1 (stereo not given)	-14	31	-28	0.9	12	0.7
CCOC(=O)c1sc(NC(=O)CSc2n[nH]c(-c3ccc(Cl)cc3Cl)n2)c(C#N)c1C	-23	76*	-9	0.7	34	0.2
COc1ccccc1-n1cnc2cc(NC(=O)c3ccco3)ccc21	-13	-6	-13	0.3	65*	1.1
O=C(Nc1cnc2sc3c(n2c1=O)CCCC3)c1ccc(F)cc1	-4	16	0	0.9	10	0.8
CCOC(=O)CSc1nnc(CNC(=O)c2ccc(S(=O)(=O)N3CCCCC3)cc2)n1C	0	14	-4	0.9	11	0.9
CCS(=O)(=O)N1CCN(C(=O)c2ccco2)CC1	-34	-6	-15	0.9	10	1.1
O=C(NCCCCCCNC(=O)OC1CCS(=O)(=O)C1)OC1CCS(=O)(=O)C1 (stereo not given)	-1	1	-19	1	4	1
N#CC1(C#N)C2=C(CCCC2)NC(c2ccccc2)C1(C#N)C#N (stereo not given)	-4	40	-7	0.9	15	0.6
Cc1cc(C)c(C(=O)CC2(O)C(=O)Nc3ccccc32)cc1C (stereo not given)	-6	28	-17	0.1	92*	0.7
O=C(CN1C2CCCC1CC(NC(=O)c1ccco1)C2)Nc1ccccc1 (stereo not given)	-8	95*	1	0.1	87*	0.1
COc1ccc(C)cc1NC(=O)CSc1nnc(CC(=O)Nc2cccc(C(F)(F)F)c2)n1C	-5	-18	24	0.8	16	1.2
Cc1ccc2oc3c(c(=O)c2c1)C(c1cccs1)N(CCCN(C)C)C3=O (stereo not given)	.	6	.	1	-4	0.9
CN1CCN(S(=O)(=O)c2cccc(S(=O)(=O)c3cccc(S(=O)(=O)N4CCN(C)CC4)c3)c2)CC1	3	80*	-21	0.6	40	0.2
CCCOc1cc(CN2CCCCC2)cc(C(C)=O)c1	1	-18	-4	1.2	-17	1.2
N#Cc1c(/N=C/c2ccco2)oc(-c2ccccc2)c1-c1ccccc1	-11	73*	-15	0.5	49	0.3
CCOC(=O)N1CCN(C(=O)C(C)(C)Oc2ccc(Cl)cc2)CC1	4	84*	-6	0.3	74*	0.2
COc1cc(C(=O)OCC(=O)NCc2ccccc2)cc(NC(=O)c2ccco2)c1OC	-34	7	15	0.9	10	0.9
